Bioassay records deposited in PubChem by The Scripps Research Institute Molecular Screening Center.
A selection: hits, their analogues and other compounds. The true share with any hit is near 3.5%.
GPR151 ag – activates the human receptor GPR151. AID 1508602. 650,000 compounds, 1% hits. activation, % at 11.2 µM. PathHunter beta-arrestin GPR151 cells, luminescence. Q8TDV0; in the data active = activation above about 4.9%;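 note: 0% = median of compound wells and 100% = cells with positive control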
TEAD-YAP inh – TEAD-YAP interaction inhibition. HEK-TIYL cells, TEAD-Gal4/YAP UAS-luciferase luminescence. inhibition, % at 9.12 µM. 640,000 compounds, 1.4% hits. AID 1259422; in the data active = inhibition above about 32%;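 note: 0% = median of test compound wells and 100% = reference inhibitor wells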
MITF primary – human MITF inhibition, primary screen; AlphaScreen MITF homodimerization, bead proximity signal; inhibition, % at 2.6 µM; 650,000 compounds, 0.91% hits; AID 1259374; in the data active = inhibition above about 50%;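 note: 0% = vehicle wells with protein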
FBW7 activator – activators of human E3 ligase FBW7; Q969H0; AlphaScreen FBW7–phospho-cyclin E peptide binding, activator screen; normalized activity (activation), % at 26.1 µM; 650,000 compounds, 0.13% hits; AID 1259310; in the data active = normalized activity above about 1.9%;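 note: purified mutant Fbw7 with reduced substrate affinity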
Target sequence (Q969H0 whole entry, looked up): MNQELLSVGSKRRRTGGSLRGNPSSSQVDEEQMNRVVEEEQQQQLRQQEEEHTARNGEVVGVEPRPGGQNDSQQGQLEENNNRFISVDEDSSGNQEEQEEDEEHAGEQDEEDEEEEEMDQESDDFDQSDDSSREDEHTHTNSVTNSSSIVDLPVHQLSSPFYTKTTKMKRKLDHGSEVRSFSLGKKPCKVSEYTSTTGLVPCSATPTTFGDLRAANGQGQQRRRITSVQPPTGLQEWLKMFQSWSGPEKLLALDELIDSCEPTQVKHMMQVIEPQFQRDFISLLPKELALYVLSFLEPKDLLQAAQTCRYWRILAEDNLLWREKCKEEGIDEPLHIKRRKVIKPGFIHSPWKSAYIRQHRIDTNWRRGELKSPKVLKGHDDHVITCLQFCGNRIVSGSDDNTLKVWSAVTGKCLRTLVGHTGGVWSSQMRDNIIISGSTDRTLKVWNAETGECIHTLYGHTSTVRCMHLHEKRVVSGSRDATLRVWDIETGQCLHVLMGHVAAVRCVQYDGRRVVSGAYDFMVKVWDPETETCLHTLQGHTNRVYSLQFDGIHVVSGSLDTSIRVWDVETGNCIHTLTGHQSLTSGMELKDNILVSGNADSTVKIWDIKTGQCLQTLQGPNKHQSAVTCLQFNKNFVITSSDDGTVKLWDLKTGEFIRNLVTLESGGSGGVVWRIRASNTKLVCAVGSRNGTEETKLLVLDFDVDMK
GPR151 confirm – human GPR151 activation, confirmation screen | shares compounds with GPR151 ag | GPR151 PathHunter beta-arrestin cells, luminescence, 90 min; % of EA-reagent control over plate median | activation, % at 11.2 µM | 6,700 tested, under 10 active;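 active = mean percent activation across replicates above the confirmation screen cutoff of 4.91%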
GPR119 counter – GPR119 activation, counter-screen for GPR151 activators; AID 1508611; activation, % at 11.2 µM; GPR119 PathHunter beta-arrestin cells, luminescence, 90 min; 0 = compound-well median, 100 = enzyme-acceptor control; shares compounds with GPR151 ag; 6,700 compounds, 0.3% hits;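 active = mean percent activation in the counterscreen above 29.09%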;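 note: counterscreen on off-target GPR119 to flag nonselective hits from the GPR151 activator screen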
Active calls of the source: *; x = no result shown; ! = repeats disagree.

SMILES	GPR151 ag	TEAD-YAP inh	MITF primary	FBW7 activator	GPR151 confirm	GPR119 counter
Cc1ccc(C(C)CCN2CCC3(CCC(CNC(=O)c4ccccc4)O3)CC2)o1 (stereo not given)	1	2	15	0	x	x
COc1ccc(C(=O)Nc2ccc(C(=O)NCCc3ccccc3)cc2)cc1	5.2*	-6	9	0	0	-4
COc1ccc(C2C(C#N)=C(N)Oc3c2sc2ccccc32)c2ccccc12 (stereo not given)	-1	3	12	0	x	x
O=C(NCCN1CCOCC1)c1cncc(-c2cccs2)c1	7.3*	3	42	0	0	2
Clc1ccc(Sc2ncnc3sc4c(c23)CCCC4)cc1	15*	-5	-1	0	0	-11
Cc1ccc(C(=O)CCC(=O)OCC(=O)Nc2ccccc2C#N)cc1	-1	13	8	0	x	x
CCOc1ccccc1-n1c(=S)sc2c(=O)n(-c3ccc(F)cc3)c(SCC(=O)NCc3ccco3)nc21	5.4*	-2	-1	0	1	12
COc1cccc(/C(C)=N/N2CCN(Cc3cccc4ccccc34)CC2)c1	-1	8	2	0	x	x
CC(=O)Nc1ccc(Nc2nc(Nc3ccncn3)nc3c2ncn3C(C)C)cc1	-1	-9	4	0	x	x
c1ccc2c(N3CCCCCC3)nc(CN3CCCC3c3nccs3)nc2c1 (stereo not given)	5.0*	-2	-1	0	0	-4
COc1ccc(/C=N/NC(=O)CCC(=O)Nc2ccc(Cl)cc2C)cc1	5.3*	3	12	0	0	-1
COc1ccc2nc(-c3ccc(C)c(NS(=O)(=O)c4cccc(Cl)c4)c3)cn2n1	1	-39	5	0	x	x
CCn1c2ccccc2c2cc(CN3CCCC(O)C3)ccc21 (stereo not given)	0	3	25	0	x	x
CCCCCOc1ccc(NC(=O)C(C)C)cc1	14*	-68	-11	0	0	-2
CC(=O)c1cccc(N2C(=O)c3ccc(C(=O)c4cccc([N+](=O)[O-])c4)cc3C2=O)c1	2	-7	5	1	x	x
Cc1nc2ccc([N+](=O)[O-])cc2s1	0	12	8	0	x	x
CCCOC(=O)c1ccc(NC(=O)C2CCC(C)CC2)cc1 (stereo not given)	-2	-3	15	0	x	x
O=C(CCCC(=O)Nc1ccc(Cl)cc1)Nc1ccc(Cl)cc1	14*	5	-1	0	0	-6
CCOc1ccc(Nc2nc(-c3ccccn3)cs2)cc1	-4	16	9	-2	x	x
Cc1ccc2nc(-c3cc(N)ccc3Cl)oc2c1	-6	-26	-7	0	x	x
O=C(O)c1ccc(/C=N/NC(=O)c2cc(-c3cccs3)[nH]n2)cc1	1	-5	11	0	x	x
S=C1Nc2ccccc2C2CC=NN12 (stereo not given)	5.7*	4	5	0	-1	-2
CC1CCN(C(=O)Cn2c(SCC(=O)N3CCc4ccccc43)nc3ccccc32)CC1	2	2	5	0	x	x
NC(=O)c1c(NC(=O)CCc2ccccc2)sc2c1CCCCC2	-1	-33	1	0	x	x
C/C(=N\NC(N)=O)c1ccc([N+](=O)[O-])cc1	3	1	1	0	x	x
SMILES	GPR151 ag	TEAD-YAP inh	MITF primary	FBW7 activator	GPR151 confirm	GPR119 counter
COC(=O)C(NC(=O)c1ccc(F)cc1)C12CC3CC(CC(C3)C1)C2 (stereo not given)	1	6	18	0	x	x
CCOC(=O)C1=C(C)N(c2ccc(Br)cc2)C(=O)/C1=C\c1ccc(C(=O)OC)cc1	16*	-12	3	-1	1	1
CCOc1cc(/C=C2\C(=O)NC(=O)N(c3ccc(Br)c(C)c3)C2=O)ccc1O	5.0*	5	3	0	0	-6
Cc1cc(N)nc(COc2ccc([N+](=O)[O-])cc2)n1	-2	-1	9	0	x	x
CS(=O)(=O)c1ccc2nc(NC(=O)CS(=O)(=O)c3ccc(Cl)cc3)sc2c1	5.4*	6	3	0	1	6
COc1ccc([N+](=O)[O-])cc1NC(=O)c1sc2nc(C)nc(N3CCCCC3C)c2c1C (stereo not given)	1	0	11	0	x	x
CC(=O)NCc1nnc2n1CCN(Cc1cccc(Oc3ccccc3)c1)CC2	0	-7	-21	0	x	x
CCOC(=O)[C@H](CCc1ccccc1)N[C@@H](C)C(=O)N1[C@H](C(=O)O)C[C@@H]2CCC[C@@H]21	7.0*!	7	-3	0	2	12
CSc1nc(N)nc(SC(C(=O)O)c2ccccc2)c1C#N (stereo not given)	8.6*	7	-6	0	0	13
COc1ccc(S(=O)(=O)Nc2ccc3ccccc3c2)cc1Cl	0	12	-2	1	x	x
CCCNC(=O)C1CCN(C(=O)N2CC(C)Oc3ccc(Cl)cc32)CC1 (stereo not given)	11*	6	-3	0	0	-4
CCCCN(CCCC)c1nc(C)cc(=O)[nH]1	5.1*!	5	-5	0	0	-1
C=CCc1cccc2cc(C(=O)NNc3ccc([N+](=O)[O-])cc3[N+](=O)[O-])c(=O)oc12	-1	3	1	0	x	x
CC(=O)n1nc(NCc2ccccc2)nc1NCc1ccccc1	0	-1	-6	0	x	x
CCOC(=O)c1cccc(Nc2nc(-c3ccccc3)nc3ccccc23)c1	5.9*	4	17	0	0	-1
O=[N+]([O-])c1cccc(CN2CCCC(c3nc4ccccc4[nH]3)C2)c1 (stereo not given)	1	-3	0	0	x	x
CC(=O)Nc1ccc(C(=O)CSc2n[nH]c(C)n2)cc1	0	-2	10	0	x	x
O=C(CN(c1ccccc1Cl)S(=O)(=O)c1ccccc1)NC1CC1	5.9*	-4	-2	0	0	-5
CCCN1CCN(c2ncnc3scc(-c4ccccc4)c23)CC1	1	-28	1	0	x	x
C=CCOc1c(Cl)cc(CNn2nnnc2N)cc1OC	4	-1	17	0	x	x
COc1cc(C2CC(=O)c3c(ccc4ccccc34)N2)ccc1OCc1ccccc1 (stereo not given)	0	-15	18	0	x	x
CC(=O)OC(C(=O)NCc1ccco1)c1ccncc1 (stereo not given)	11*	-5	-3	0	2	6
Cc1cc(-c2nc3cc(Cl)ccc3c(=O)o2)ccc1[N+](=O)[O-]	6.3*	-4	-4	0	0	3
CC(C)CCn1c(=O)c2cccnc2n(Cc2cccc(F)c2)c1=O	12*	-8	-8	0	-1	-4
COc1ccccc1N1CCN(C2CCCN(Cc3ccccc3O)C2)CC1 (stereo not given)	8.0*	8	13	0	0	2
COc1ccc2ccccc2c1/C=C(\C#N)c1ccccn1	5.2*	-10	0	0	0	10
Cc1ccc(C(=O)N[C@H]2C[C@H]3C(=O)N[C@@H]([C@@H](C)O)C(=O)N3C2)cc1F	1	-18	-8	0	x	x
